According to paper PMC9838217, “Structure of SALL4 zinc finger domain reveals link between AT-rich DNA binding and Okihiro syndrome”:
Changes are numbered by the printed parent chain.

These sequences were tested against T1, SALL4 ZFC4 WT (HT-SELEX) (Mus musculus, UniProt Q8BX22 870-940) (assay: HT-SELEX; high values mean tight binding). Conditions: protein: recombinant; vector His6-GST; dsDNA, one strand shown.
T1 sequence: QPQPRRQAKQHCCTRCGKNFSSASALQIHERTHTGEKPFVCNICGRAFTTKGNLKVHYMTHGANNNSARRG
Procedure, shortened: (§1)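 Recombinant mouse SALL4 zinc finger cluster 4 (residues 870–940, 1 µg), purified, was mixed with library DNA (1.5 µg in the first cycle, 200 ng thereafter) in 100 µl of buffer containing 10 mM Tris–HCl pH 7.5, 50 mM NaCl, poly(dI-dC) and DTT, and left for 10 min at room temperature. Complexes were captured on Ni2+ beads, washed, amplified by PCR and reselected for up to 6 cycles in triplicate, after which MiSeq sequencing and a 6-mer scan followed. Binding signal is the read fraction of each canonical k-mer, given as fold change relative to the starting random library.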
Work on AGACCA yielded a binding signal of 0.701 ± 0.0172 fold-change vs cycle 0. For CCACAG, the binding signal was 0.371 ± 0.0258 fold-change vs cycle 0. For ACTCTG, the binding signal was 0.817 ± 0.0779 fold-change vs cycle 0. Work on GCACAA yielded a binding signal of 0.447 ± 0.00967 fold-change vs cycle 0. Work on AGTTCA yielded a binding signal of 1.42 ± 0.0499 fold-change vs cycle 0. In the case of ACTTTG, the binding signal is reported as 1.14 ± 0.054 fold-change vs cycle 0. For ATTCAG, the binding signal was 1.31 ± 0.0442 fold-change vs cycle 0. In the case of AGGATA, the binding signal is reported as 1.55 ± 0.0339 fold-change vs cycle 0. In the case of CCTAAC, the binding signal is reported as 0.883 ± 0.0279 fold-change vs cycle 0. For ATTCCG, the binding signal was 0.646 ± 0.0192 fold-change vs cycle 0. Sequence CCATGC has a binding signal of 0.345 ± 0.0259 fold-change vs cycle 0. For ACCGAA, the binding signal was 0.637 ± 0.01 fold-change vs cycle 0. TATGAA was tested, and the binding signal was 3.56 ± 0.299 fold-change vs cycle 0. AACATT was tested, and the binding signal was 1.95 ± 0.0486 fold-change vs cycle 0. For GCAACC, the binding signal was 0.327 ± 0.0217 fold-change vs cycle 0. ATCTCG was tested, and the binding signal was 0.777 ± 0.0506 fold-change vs cycle 0. Work on CCTCTC yielded a binding signal of 0.497 ± 0.0203 fold-change vs cycle 0. GAGAGC was tested, and the binding signal was 0.363 ± 0.00861 fold-change vs cycle 0. Sequence CAAGGC has a binding signal of 0.301 ± 0.0203 fold-change vs cycle 0. With ATCACC the binding signal was 0.917 ± 0.0379 fold-change vs cycle 0. CCTCAA gave a binding signal of 0.759 ± 0.0289 fold-change vs cycle 0. For AAATTA, the binding signal was 3.81 ± 0.372 fold-change vs cycle 0. AGACTA gave a binding signal of 1.31 ± 0.0607 fold-change vs cycle 0. Sequence AGCAAT has a binding signal of 1.19 ± 0.0605 fold-change vs cycle 0. AATAGA gave a binding signal of 2.12 ± 0.0946 fold-change vs cycle 0. GCTCCA gave a binding signal of 0.305 ± 0.0228 fold-change vs cycle 0. AATTTG was tested, and the binding signal was 1.6 ± 0.112 fold-change vs cycle 0. AACCTA gave a binding signal of 1.37 ± 0.0609 fold-change vs cycle 0. AACAGG showed a binding signal of 0.801 ± 0.0521 fold-change vs cycle 0. For AGAAAG, the binding signal was 1.31 ± 0.0378 fold-change vs cycle 0. AGAGAA showed a binding signal of 1.42 ± 0.0467 fold-change vs cycle 0. For GCTCAA, the binding signal was 0.548 ± 0.03 fold-change vs cycle 0. ATGAAC gave a binding signal of 1.5 ± 0.0592 fold-change vs cycle 0. Sequence AGTGCA has a binding signal of 0.627 ± 0.0465 fold-change vs cycle 0. GACATA showed a binding signal of 1.19 ± 0.0463 fold-change vs cycle 0. CATGAG was tested, and the binding signal was 0.884 ± 0.0345 fold-change vs cycle 0. For TGAACA, the binding signal was 1.29 ± 0.0296 fold-change vs cycle 0. With CCGTGA the binding signal was 0.39 ± 0.0265 fold-change vs cycle 0. Sequence GACGGA has a binding signal of 0.372 ± 0.0168 fold-change vs cycle 0. CAATAC gave a binding signal of 1.22 ± 0.0144 fold-change vs cycle 0.

Each sequence was assayed against T2, SALL4 ZFC4 R900W (HT-SELEX) (Mus musculus, UniProt Q8BX22 870-940, R900W) (assay: HT-SELEX; high values mean tight binding). Conditions: protein: recombinant; vector His6-GST; dsDNA, one strand shown.
T2 sequence: T1 sequence with R31W
Procedure, shortened: as §1
In the case of AGACCA, the binding signal is reported as 0.823 ± 0.0201 fold-change vs cycle 0. For CCACAG, the binding signal was 0.424 ± 0.0221 fold-change vs cycle 0. ACTCTG was tested, and the binding signal was 0.914 ± 0.0491 fold-change vs cycle 0. In the case of GCACAA, the binding signal is reported as 0.507 ± 0.00524 fold-change vs cycle 0. AGTTCA was tested, and the binding signal was 1.55 ± 0.0608 fold-change vs cycle 0. Sequence ACTTTG has a binding signal of 1.27 ± 0.0366 fold-change vs cycle 0. In the case of ATTCAG, the binding signal is reported as 1.44 ± 0.0342 fold-change vs cycle 0. AGGATA gave a binding signal of 1.69 ± 0.0876 fold-change vs cycle 0. CCTAAC was tested, and the binding signal was 0.976 ± 0.0147 fold-change vs cycle 0. ATTCCG was tested, and the binding signal was 0.697 ± 0.0273 fold-change vs cycle 0. Work on CCATGC yielded a binding signal of 0.399 ± 0.0174 fold-change vs cycle 0. For ACCGAA, the binding signal was 0.698 ± 0.028 fold-change vs cycle 0. Sequence TATGAA has a binding signal of 2.1 ± 0.116 fold-change vs cycle 0. In the case of AACATT, the binding signal is reported as 1.96 ± 0.0488 fold-change vs cycle 0. In the case of GCAACC, the binding signal is reported as 0.365 ± 0.0107 fold-change vs cycle 0. For ATCTCG, the binding signal was 0.837 ± 0.0514 fold-change vs cycle 0. Work on CCTCTC yielded a binding signal of 0.586 ± 0.028 fold-change vs cycle 0. GAGAGC was tested, and the binding signal was 0.422 ± 0.0138 fold-change vs cycle 0. CAAGGC was tested, and the binding signal was 0.371 ± 0.0118 fold-change vs cycle 0. In the case of ATCACC, the binding signal is reported as 0.988 ± 0.0223 fold-change vs cycle 0. In the case of CCTCAA, the binding signal is reported as 0.864 ± 0.0329 fold-change vs cycle 0. For AAATTA, the binding signal was 2.45 ± 0.183 fold-change vs cycle 0. Sequence AGACTA has a binding signal of 1.47 ± 0.0959 fold-change vs cycle 0. With AGCAAT the binding signal was 1.21 ± 0.0474 fold-change vs cycle 0. Sequence AATAGA has a binding signal of 2.06 ± 0.0912 fold-change vs cycle 0. With GCTCCA the binding signal was 0.37 ± 0.0101 fold-change vs cycle 0. For AATTTG, the binding signal was 1.56 ± 0.101 fold-change vs cycle 0. With AACCTA the binding signal was 1.47 ± 0.0701 fold-change vs cycle 0. Sequence AACAGG has a binding signal of 0.937 ± 0.0272 fold-change vs cycle 0. Work on AGAAAG yielded a binding signal of 1.52 ± 0.0945 fold-change vs cycle 0. Sequence AGAGAA has a binding signal of 1.64 ± 0.0726 fold-change vs cycle 0. GCTCAA was tested, and the binding signal was 0.644 ± 0.0305 fold-change vs cycle 0. ATGAAC showed a binding signal of 1.55 ± 0.0999 fold-change vs cycle 0. For AGTGCA, the binding signal was 0.704 ± 0.0363 fold-change vs cycle 0. For GACATA, the binding signal was 1.28 ± 0.0199 fold-change vs cycle 0. CATGAG was tested, and the binding signal was 0.992 ± 0.0188 fold-change vs cycle 0. For TGAACA, the binding signal was 1.4 ± 0.0577 fold-change vs cycle 0. CCGTGA gave a binding signal of 0.468 ± 0.0123 fold-change vs cycle 0. GACGGA showed a binding signal of 0.427 ± 0.0141 fold-change vs cycle 0. Work on CAATAC yielded a binding signal of 1.3 ± 0.0388 fold-change vs cycle 0.

The sequences below were run against T3, SALL4 ZFC4 G921D (HT-SELEX) (Mus musculus, UniProt Q8BX22 870-940, G921D) (assay: HT-SELEX; high values mean tight binding). Conditions: protein: recombinant; vector His6-GST; dsDNA, one strand shown.
T3 sequence: T1 sequence with G52D
Procedure, shortened: as §1
In the case of AGACCA, the binding signal is reported as 0.91 ± 0.0215 fold-change vs cycle 0. For CCACAG, the binding signal was 0.535 ± 0.0512 fold-change vs cycle 0. With ACTCTG the binding signal was 0.937 ± 0.0411 fold-change vs cycle 0. GCACAA was tested, and the binding signal was 0.634 ± 0.0509 fold-change vs cycle 0. With AGTTCA the binding signal was 1.44 ± 0.0878 fold-change vs cycle 0. ACTTTG showed a binding signal of 1.24 ± 0.052 fold-change vs cycle 0. For ATTCAG, the binding signal was 1.36 ± 0.0925 fold-change vs cycle 0. For AGGATA, the binding signal was 1.5 ± 0.15 fold-change vs cycle 0. In the case of CCTAAC, the binding signal is reported as 1 ± 0.0113 fold-change vs cycle 0. Work on ATTCCG yielded a binding signal of 0.798 ± 0.0236 fold-change vs cycle 0. In the case of CCATGC, the binding signal is reported as 0.514 ± 0.0663 fold-change vs cycle 0. For ACCGAA, the binding signal was 0.776 ± 0.0511 fold-change vs cycle 0. For TATGAA, the binding signal was 1.85 ± 0.171 fold-change vs cycle 0. AACATT showed a binding signal of 1.79 ± 0.136 fold-change vs cycle 0. Work on GCAACC yielded a binding signal of 0.503 ± 0.0559 fold-change vs cycle 0. ATCTCG showed a binding signal of 0.933 ± 0.0422 fold-change vs cycle 0. With CCTCTC the binding signal was 0.687 ± 0.045 fold-change vs cycle 0. GAGAGC gave a binding signal of 0.588 ± 0.0466 fold-change vs cycle 0. For CAAGGC, the binding signal was 0.492 ± 0.0622 fold-change vs cycle 0. ATCACC was tested, and the binding signal was 1.06 ± 0.0273 fold-change vs cycle 0. In the case of CCTCAA, the binding signal is reported as 0.951 ± 0.0279 fold-change vs cycle 0. AAATTA was tested, and the binding signal was 2.13 ± 0.261 fold-change vs cycle 0. AGACTA was tested, and the binding signal was 1.41 ± 0.0994 fold-change vs cycle 0. AGCAAT was tested, and the binding signal was 1.25 ± 0.111 fold-change vs cycle 0. AATAGA was tested, and the binding signal was 1.79 ± 0.161 fold-change vs cycle 0. For GCTCCA, the binding signal was 0.505 ± 0.0396 fold-change vs cycle 0. In the case of AATTTG, the binding signal is reported as 1.51 ± 0.0903 fold-change vs cycle 0. Sequence AACCTA has a binding signal of 1.4 ± 0.0994 fold-change vs cycle 0. With AACAGG the binding signal was 0.942 ± 0.0148 fold-change vs cycle 0. AGAAAG was tested, and the binding signal was 1.36 ± 0.112 fold-change vs cycle 0. AGAGAA gave a binding signal of 1.46 ± 0.11 fold-change vs cycle 0. GCTCAA showed a binding signal of 0.763 ± 0.038 fold-change vs cycle 0. In the case of ATGAAC, the binding signal is reported as 1.47 ± 0.0678 fold-change vs cycle 0. Sequence AGTGCA has a binding signal of 0.802 ± 0.0221 fold-change vs cycle 0. In the case of GACATA, the binding signal is reported as 1.25 ± 0.0289 fold-change vs cycle 0. CATGAG was tested, and the binding signal was 1.03 ± 0.0481 fold-change vs cycle 0. For TGAACA, the binding signal was 1.36 ± 0.0684 fold-change vs cycle 0. CCGTGA gave a binding signal of 0.578 ± 0.0442 fold-change vs cycle 0. Sequence GACGGA has a binding signal of 0.545 ± 0.0666 fold-change vs cycle 0. For CAATAC, the binding signal was 1.29 ± 0.0522 fold-change vs cycle 0.
